# Results as given in PubChem BioAssay AID588342 (National Center for Advancing Translational Sciences (NCATS), 2011).
# Out of some 360,000 compounds screened, about 25,000 (6.9%) were called active. About 9% were inconclusive and are not listed. The full list was thinned out, with actives kept by preference. Values without a mark were called inactive. Calls come from the whole dose curve; as a rule, active = well fitted inhibition curve with a large enough effect; inconclusive = small, poorly fitted or top-dose-only effect; inactive = flat fitted curve, though single readings scatter.
# Biological target: Luciferin 4-monooxygenase (Photinus pyralis) (UniProt P08659)
# Sequence (P08659 whole entry, looked up): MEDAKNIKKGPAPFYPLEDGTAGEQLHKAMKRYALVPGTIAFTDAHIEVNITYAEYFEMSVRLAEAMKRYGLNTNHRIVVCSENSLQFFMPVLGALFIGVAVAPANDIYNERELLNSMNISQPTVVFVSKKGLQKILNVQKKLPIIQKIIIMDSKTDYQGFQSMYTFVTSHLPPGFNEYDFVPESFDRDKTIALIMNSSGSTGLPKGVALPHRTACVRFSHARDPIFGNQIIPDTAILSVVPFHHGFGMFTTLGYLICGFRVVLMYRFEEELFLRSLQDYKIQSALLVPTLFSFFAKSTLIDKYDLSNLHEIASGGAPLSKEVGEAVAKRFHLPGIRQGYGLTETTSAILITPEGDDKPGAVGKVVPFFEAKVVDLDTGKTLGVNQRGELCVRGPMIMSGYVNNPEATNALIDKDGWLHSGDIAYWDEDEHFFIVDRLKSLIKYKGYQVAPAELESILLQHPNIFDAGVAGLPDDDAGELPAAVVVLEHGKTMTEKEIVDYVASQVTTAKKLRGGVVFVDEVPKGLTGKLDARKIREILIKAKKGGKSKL
# Assay: qHTS profiling assay for firefly luciferase inhibitor/activator using purifed enzyme and Km concentrations of substrates (counterscreen for miR-21 project); note: nearly all actives have a fitted effect of over 55% in size;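 for activity change, negative = inhibition: plate controls were vehicle for no effect and reference inhibitor for full effect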
# Conditions: purified FLuc, luminescence inhibition; series mostly up to 57.5 µM; activity change, negative = inhibition: at the top concentration
# From the text: MLPCN Grant: 1 R21 NS059478-01 (miR-21 grant) Assay Provider: NCGC NCGC Assay Overview: Firefly (Photinus pyralis) luciferase is one of the most commonly used transcriptional reporters for a number of reasons. It is considered one of the more dynamically responsive reporters -that is, responsive to changes in reporter transcription - as it requires no post-translational modifications and is enzymatically active directly after protein synthesis (Wood, 1998). Additionally, the half-life of the luciferase protein is short relative to other reporter-gene products (Wood, 1995). Whereas reporters with long half-lives potentially allow for increased signal due to accumulation of reporter-gene product, once accumulated in the cell, dynamic changes in reporter-gene expression may be difficult to detect(Fan and Wood, 2007; Almond et al., 2004). It has been shown that wild-type P. pyralis luciferase has a half-life of approximately […] hours in mammalian cells (Thompson et al., 1991). Firefly luciferase reporter-gene assays are also generally considered one of the most sensitive assay types (Wood, 1995; Wood, 1998). Although light produced in a bioluminescence reaction is of lower intensity than that produced during fluorescence emission, this is offset by little to no background light inherent to luminescent assays. Thus the luciferase reporter can be expressed at much lower levels than fluorescent proteins while still providing robust signal. # However, it was initially observed, in 1991, by Thompson et al., that compounds that resemble the substrates of firefly luciferase (FLuc) can act as competitive inhibitors of the enzyme, and that these compounds, upon interaction with luciferase in the cell, can actually stabilize the protein and increase its half-life. Accumulated intracellular FLuc protein can be measured as an increase in luminescence signal, upon addition of detection reagents (which contain high concentrations of FLuc substrates) commonly used in high-throughput screening. In cell-based reporter gene assays that use FLuc as the reporter gene to quantitate the potential influence of a given compound against the target biology, this apparent increase in luminescence can mistakenly be interpreted as identification of a compound that is active against the target of interest. This is the case for the miR-21 FLuc reporter gene assay used to identify inhibitors of the miR-21 pathway (PubChem AID 2289) - compounds of interest will inhibit miR-21 biogenesis/expression or activity, and are identified by causing an increase in luminescence, due to increased FLuc translation. However, FLuc inhibitory compounds that stabilize the FLuc protein will give an identical read-out, making it difficult to distinguish compounds that are active against the target from those active against FLuc. Previous profiling work to determine the prevalence of compounds that affect FLuc enzymatic activity (PubChem AID 411) identified that ~3% of the MLSMR library (then at ~72K) inhibited FLuc. […] Since the MLSMR had grown to ~350K compounds, and since it was expected that a significant percentage of compounds found active in the miR-21 FLuc assay would be FLuc inhibitors, the library was screened for activity against FLuc using a biochemical assay of purified FLuc and KM concentrations of FLuc substrates (D-luciferin and ATP).
# NCGC Assay Protocol Summary: Reagents: 50mM Tris acetate, pH 7.5; 10mM Mg acetate; 10uM D-luciferin (Sigma #L9504); 10uM ATP; 0.01% Tween-20; 0.05% BSA; 10nM P. pyralis luciferase (Sigma #L9506) Control compounds used were two known firefly luciferase inhibitors (compounds (2) and (5) in Auld et al., 2010), and DMSO. […]
Structure (SMILES),"activity change, negative = inhibition [%]",Potency
CCN(CC)CCNC(=O)c1cc2c(=O)oc3ccc(C)cc3c2s1,3.49,–
COc1ccc(-c2nc3scc(CCNS(=O)(=O)c4cc(F)ccc4OC)n3n2)cc1OC,-15.7,–
COc1cc(OC)c(S(=O)(=O)Nc2ccccc2C(=O)O)cc1S(=O)(=O)Nc1ccccc1C(=O)O,-6.46,–
CC(C)c1ccc(NC(=O)Cn2c3ncccc3c(=O)n2-c2ccccc2)cc1,-9.91,–
O=C(OCC(=O)N1CCCC1=O)c1cc(S(=O)(=O)N2CCOCC2)ccc1Cl,-1.01,–
Cc1ccc(NC(=O)c2cccs2)cc1S(=O)(=O)N(C)C,–,15.1 µM (active)
COc1ccc(NC(=O)C(Br)C(C)C)cc1 (stereo not given),-4.38,–
Cc1ccc(C(=O)CC2(O)C(=O)N(CCc3ccccc3)c3ccc(Br)cc32)cc1 (stereo not given),-12.3,–
N#CC(=C1SC=CS1)c1nc(-c2ccccc2)cs1,–,7.57 µM (active)
Cn1c(=O)c2c(nc(SCC(=O)Nc3ccc(F)cc3)n2Cc2ccccc2)n(C)c1=O,1.13,–
CCc1ccc(NC(=O)Cn2c(=O)n(CCC(=O)NCc3ccc4c(c3)OCO4)c(=O)c3ccccc32)cc1,-0.038,–
CSc1ncccc1C(=O)Nc1ccc(C)cn1,-0.899,–
CC(C)CCN1CCC(C)(NC(=O)c2ccccc2)C1=O (stereo not given),0.614,–
CC(=O)N/N=C/c1cc2c(cc1[N+](=O)[O-])OCO2,0.319,–
COc1ccc(NC(=O)CC2COc3ccccc3O2)c(OC)c1 (stereo not given),-1.63,–
COc1ccc(C/C(C)=N/NC(=O)c2cc(C)oc2C)cc1,-11.8,–
O=C1/C(=C/c2ccc3c(c2)OCO3)Oc2cc(OCC(=O)N3CC(O)C[C@H]3C(=O)O)ccc21 (stereo not given in full),–,0.757 µM (active)
Cc1cccc(OCC(=O)Nc2ccc(NC(=O)c3ccco3)c(C)c2)c1,1.53,–
Cc1cc2nc(SCCN3CCOCC3)[nH]c2cc1C,–,19 µM (active)
CCc1ccc(NC(=O)COC(=O)c2cccs2)cc1,–,6.75 µM (active)
COc1ccc(CC(=O)N2N=C(C)CC2(O)C(F)(F)F)cc1 (stereo not given),0.709,–
Fc1ccc(-c2csc(-c3ccc(C4SCCS4)cc3)n2)cc1F,–,10.7 µM (active)
O=S(=O)(NCc1ccc(Cl)cc1Cl)c1cccs1,-19.7,–
COc1cc(/C=C(\C#N)c2nc3c(s2)CC(C)CC3)ccc1O (stereo not given),–,0.675 µM (active)
COc1cc(OC)cc(-c2c(-c3cccs3)c3cc(-c4ccc(OC)cc4F)ccc3n2C)c1,2.41,–
CC(C)(C)Nc1nc(-c2ccccn2)nc2ccccc12,-1.03,–
CC(C)c1ccc(C2C(C(=O)c3ccco3)=C(O)C(=O)N2CC2CCCO2)cc1 (stereo not given),-1.69,–

Structure (SMILES),"activity change, negative = inhibition [%]",Potency
NC1=NC(c2cc(F)cc(F)c2)n2c(nc3ccccc32)N1 (stereo not given),-6.24,–
Cc1ccc(-n2nc3ccc(NC(=O)/C=C/c4ccco4)cc3n2)cc1C,–,9.53 µM (active)
COc1ccc(NC(=O)c2ccc3nc(CCc4ccccc4)oc3c2)c(OC)c1,-16.3,–
O=C(Oc1ccc(F)cc1)N1CCOCC1,-0.597,–
CCOc1ccc(NC(=O)c2ccccc2NS(C)(=O)=O)cc1,–,10.7 µM (active)
O=C(CSc1nc2c(c(=O)[nH]1)CN(Cc1ccc3c(c1)OCO3)CC2)Nc1cc(F)ccc1F,-4.96,–
CCCC(=O)Nc1cccc(-c2cn3ccsc3n2)c1,–,21.3 µM (active)
Cc1sc2ncnc(N3CCC(C(=O)Nc4nc5ccc(Cl)cc5s4)CC3)c2c1C,–,15.1 µM (active)
O=C(Nc1ccc(NC(=O)c2ccccc2F)cc1)c1ccccc1F,-2.26,–
CCOC(=O)c1c(CC(C)C)csc1/N=C/C1=C(O)CCCC1=O,–,inactive
O=C(CN1CCN(C(=O)C2CCCO2)CC1)Nc1c(Cl)cccc1Cl (stereo not given),1.65,–
Cc1ccc2c(c1)c1ncn(Cc3ccc(F)cc3)c(=O)c1n2C,0.78,–
CCOC(=O)CNC(=O)CSc1nc2cccnc2n1CC,1.81,–
COc1ccc(N2CCN(C(=O)/C(C#N)=C/c3ccccc3)CC2)cc1,-14.4,–
Cc1ccnc(NS(=O)(=O)c2ccc(NC(=O)c3ccc(S(=O)(=O)N(C)C)cc3)cc2)n1,-7.16,–
COc1ccc(NC(=O)ON=C2c3ccccc3-c3ccccc32)cc1,–,21.3 µM (active)
COc1ccc(OC)c(-c2noc(N3CCN(c4cc(Cl)ccc4C)CC3)n2)c1,2.18,–
Cc1ccc(CNC(=O)CC(NC(=O)c2ccccc2)c2ccccc2)cc1 (stereo not given),6.17,–
CC1=CC(=C(C#N)c2nc3ccccc3s2)C=C(C)N1c1ccc(F)cc1F,–,1.35 µM (active)
COc1ccc(C2(Nc3cccc(F)c3)C(=O)c3ccccc3C2=O)cc1,1.56,–
CCOC(=O)C1CCN(C(=O)CSc2c3c(nc4ccc(Cl)cc24)CCCC3)CC1,-13.8,–
COc1cccc(C(=O)Nc2ccc(NC(=O)c3ccco3)cn2)c1,–,21.3 µM (active)
CCOC(=O)c1sc(NC(=O)C(CC)Sc2nccn2C)nc1C (stereo not given),4.46,–
COc1ccc(OCCCC(=O)NCCc2ccccc2)cc1,2.74,–
O=C(CCS(=O)(=O)c1ccccc1)Nc1nc2c(s1)CCCC2,-2.31,–
COc1ccc(NC(=O)Cn2c(=O)n(CCC(C)C)c(=O)c3cccnc32)cc1Cl,-2.93,–
O=C(O)c1ccc(/C=N/NC(=O)c2ccc(Br)cc2)cc1,–,15.1 µM (active)

Structure (SMILES),"activity change, negative = inhibition [%]",Potency
Cc1c(CCNC(=O)c2ccc(C(F)(F)F)cc2)sc2nc(-c3ccc(F)cc3)nn12,-0.0826,–
Cc1ccc(CNC(=O)CSc2nnc3c(n2)[nH]c2ccc(F)cc23)cc1,2,–
CCOC(=O)N1CCN(S(=O)(=O)c2ccc3c(c2)C(C)C(=O)N3)CC1 (stereo not given),2.28,–
Cc1ccc2[nH]c3c(=O)n(CC(=O)NC(C)C)ncc3c2c1,-5.07,–
CCOC(=O)N1CCN(C(=O)COc2ccc3oc4c(c3c2)CCCC4)CC1,-16.5,–
O=C(N/N=C/c1ccsc1)c1cc(O)cc(O)c1,–,21.3 µM (active)
Cc1ccc(Nc2c(-c3ccc(Cl)cc3)nc3sccn23)c(C)c1,1.53,–
Cc1ccccc1-c1nc(CS(=O)(=O)CC(=O)Nc2cc(Cl)cc(Cl)c2)c(C)o1,-16,–
CCN1C(=O)c2ccccc2Sc2ccc(NC(=O)Cc3ccc(OC)cc3)cc21,-6.99,–
Nc1ccc(S(=O)(=O)Nc2nccc(/C=C/c3ccc(Br)s3)n2)cc1,–,inactive
COc1ccc(C2c3c(oc4ccccc4c3=O)C(=O)N2Cc2ccc3c(c2)OCO3)cc1 (stereo not given),-4.43,–
O=S(=O)(c1ccccc1)c1nc(-c2ccc(Cl)cc2Cl)oc1N1CCCCC1,-0.863,–
Cc1cccc(C(=O)Nc2ccc(CC(=O)O)cc2)c1,–,9.53 µM (active)
COc1ccc(NC(=O)CCCN2C(=O)CCn3nc(-c4cn(C)c5ccccc45)cc32)cc1OC,-11.5,–
C=CCNC(=O)c1csc(-c2ccccc2)n1,-1.52,–
Cc1ccc(OCCOc2cccc(/C=N/NC(N)=O)c2)cc1,-15.1,–
COc1ccc(Cl)cc1NC(=O)COc1ccc2c(c1)OCO2,1.56,–
CCOC(=O)c1ccc(-c2ccc(/C=C(\C#N)C(=O)Nc3ccc(C)cc3)o2)cc1,-3.16,–
O=c1c2ccccc2ncn1CCCCOc1ccccc1F,-12.9,–
O=S(=O)(NCC(c1ccccc1)N1CCc2ccccc21)c1ccccc1 (stereo not given),-6.21,–
COc1cc(NS(=O)(=O)c2ccc3c(c2)OCC(C(=O)N2CCCC2)O3)cc(OC)c1 (stereo not given),-13.5,–
COc1ccccc1C(=O)NCC(=O)NCCSc1ccc(Br)cc1,0.478,–
CSCCC(NC(=O)c1ccc(Cl)cc1Cl)C(=O)NNC(=O)c1csc(N2CCOCC2)n1 (stereo not given),–,23.9 µM (active)
CSc1ccccc1C(=O)NCc1ccccc1,3.41,–
Cc1cc(OCc2cc(C(=O)NCc3cc(C(C)C)no3)no2)cc(C)c1Cl,–,4.78 µM (active)
Cc1ccc(Nc2nnc(-c3ccc(C)c(S(=O)(=O)N4CCCCC4)c3)c3ccccc23)cc1,-17.5,–
CCC(=O)N1CCc2cc(CNC(=O)Nc3ccccc3Cl)ccc21,-15.3,–

Structure (SMILES),"activity change, negative = inhibition [%]",Potency
CCOc1ccc(-n2c(C)nc3c(cnn3-c3ccc(C)cc3)c2=O)cc1,6.57,–
C=CCNC(=O)c1ccccc1NC(=O)c1ccc(Cl)c(S(=O)(=O)Nc2cccc(C)c2C)c1,3.15,–
CCOc1ccc(-c2cc3c(=O)n(CC(=O)NCc4ccc(OC)cc4)ccn3n2)cc1,-25.5,–
CCN(c1ccccc1)S(=O)(=O)c1cc(C(=O)NCc2ccccn2)ccc1C,-1.73,–
COc1ccccc1-c1nnc(SCC(=O)N2CC(C)CC(C)C2)o1 (stereo not given),-6.65,–
Cc1ccc(Nc2nc(-c3sc(NC(=O)c4ccccc4)nc3C)cs2)cc1,–,12 µM (active)
Cc1ccc(C)c(Cn2c(C)c(CNCc3ccc(F)cc3)c(C(=O)O)c2C)c1,-10.6,–
CCc1ccccc1OCC(=O)Nc1ccc2c(c1)OCCO2,–,10.7 µM (active)
CCOc1ccccc1C(=O)Nc1ccc(S(=O)(=O)N2CCCCC2c2cccnc2)cc1 (stereo not given),-8.52,–
COc1ccc(C2NC(=S)NC3=C2CCc2ccccc23)cc1OC (stereo not given),4.29,–
Cn1c(=O)c(=O)n(C)c2cc(NC(=O)c3ccccc3Br)ccc21,4.88,–
COc1ccc(CC2c3cc(OC)c(OC)cc3CC[N+]2(C)CCC(=O)OCCCCCOC(=O)CC[N+]2(C)CCc3cc(OC)c(OC)cc3C2Cc2ccc(OC)c(OC)c2)cc1OC (stereo not given),1.46,–
O=S(=O)(Nc1cccc(-n2cnnn2)c1)c1cnc(Cl)c(Cl)c1,-2.86,–
COc1ccc(CNC(=O)COC(=O)c2ccc(C)c(S(=O)(=O)N3CCOCC3)c2)cc1OC,-0.832,–
O=C(Nc1ncccc1O)c1ccc(S(=O)(=O)N2CCCC2)cc1,-1.32,–
COc1ccccc1CCNC(=O)c1cccn1-c1nnc(N2CCCCC2)s1,-13.9,–
Cc1ccc(-c2noc(CSc3nnnn3-c3ccccc3)n2)cc1,-3.75,–
CN(C(=O)c1cccc(OC2CCN(S(=O)(=O)N(C)C)CC2)c1)C1CCOC1 (stereo not given),-17,–
Cc1[nH]n(C)c(=O)c1C(=O)c1c(-c2c(Cl)cccc2Cl)noc1C,0.456,–
O=C1OC(C(=O)Nc2cccc(Br)c2)Cc2ccccc21 (stereo not given),-0.169,–
CCc1ccc2oc(-c3ccc(NC(=O)c4cc5ccccc5o4)cc3)nc2c1,-0.596,–
CCOC(=O)C1C(=O)C=C(c2ccc(OC)cc2)CC1c1ccco1 (stereo not given),–,13.5 µM (active)
COc1ccccc1N1CCN(C(=O)CSc2nnc(-c3ccoc3C)o2)CC1,-1.48,–
COc1cc(Cl)c(C)cc1NC(=O)COC(=O)c1cc(SC)ccc1Cl,2.75,–
